Screening data as filed in PubChem.
mHTT CaM bind: mHTT-calmodulin interaction abrogation. P42858. AlphaScreen His-mHTT/GST-CaM binding, luminescence. inhibition, % at 15 µM. 3.6% of 190,000 active;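 further: 0% = both proteins with DMSO and 100% = one protein alone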
Pf apPOL inh: Pf-apPOL DNA polymerase inhibition; 0.25% of 210,000 active; Recombinant Pf-apPOL, molecular beacon fluorescence, 1.5 h; inhibition, % at 10 µM; AID 1794808
Starred values were filed as active, the others as inactive; i = inactive; . = no result shown; ! = not confirmed by another sample. Sampled rows, rich in hits. Any-hit rate of the full collection: about 3.6%. No stated cut-off is given here; in the data, active means inhibition above about 50%; inactive means the rest.

SMILES | mHTT CaM bind | Pf apPOL inh
O=C(Nc1ncn[nH]1)c1ccccc1F | 2 | -9
O=c1ccc(-c2ccc(Cl)cc2)nn1CCNS(=O)(=O)c1ccc2c(c1)CCCC2 | 80* | -10
Cc1oc(C(=O)Nc2cc(F)ccc2F)cc1S(=O)(=O)N(C)C | -7 | 2
CC(=O)Nc1ccc(S(=O)(=O)Nc2ccc(C)cc2Br)cc1 | -2 | -7
Cc1c(Cl)cccc1S(=O)(=O)NCC(O)c1ccc(C(F)(F)F)cc1 (centres undefined) | 68* | -6
CC1(C)CC(=O)C2=C(C1)N=C1c3ccccc3C(=O)C1C2c1cccc(F)c1 (centres undefined) | 10 | -9
O=C1c2ccccc2C(=O)c2c1oc1c3c(ccc21)OCN(C1CCS(=O)(=O)C1)C3 (centres undefined) | 91* | 69*!
COc1ccc(C2C(C#N)=C(N)Oc3n[nH]c(C)c32)cc1COc1cccc(Cl)c1 (centres undefined) | 69* | 2
Cc1cc(NC(=O)CN2CCN(CC(=O)c3cccs3)CC2)no1 | -9 | -7
O=C1C2C(C(=O)N1c1ccc(Cl)cc1)C1C=CC2C12CC2 (centres undefined) | -4 | -1
O=C1OC(c2ccc(Cl)cc2Cl)=N/C1=C\c1ccco1 | 4 | -10
CN(C)Cc1c(O)ccc2c(-c3ccccc3)cc(=O)oc12 | 1 | 0
O=C(NC(Nc1ccc(Cl)c(Cl)c1)C(=O)c1ccccc1)c1cccs1 (centres undefined) | 90* | -7
O=C(CC1(O)C(=O)N(CCc2ccccc2)c2ccccc21)c1cccs1 (centres undefined) | 8 | -10
CCOc1ccccc1CN1C(=O)CCC1(C)C(=O)NCCOC (centres undefined) | 3 | 0
OCCCn1c(-c2ccc(Cl)s2)csc1=Nc1ccccc1 | 41 | 19
CCc1ccc(C(c2ccc(CC)o2)c2cc3c(cc2[N+](=O)[O-])OCO3)o1 | 84* | -8
O=S(=O)(c1ccc(Cl)c(S(=O)(=O)N2CCOCC2)c1)N1CCOCC1 | -2 | 3
Cn1ccnc1SCc1cc(=O)c(OC(=O)C2(c3ccc(Cl)cc3)CCCC2)co1 | 88* | 1
COc1cccc(OC)c1C(=O)N=c1sc2cc([N+](=O)[O-])ccc2n1C | 1 | -11
Nc1cc2c(cc1[N+](=O)[O-])OCO2 | 9 | 6
COc1ccc(-c2nc3cccnc3n2C2CCN(C(=O)Nc3cccc(C)c3)C2)cc1 (centres undefined) | 62* | -2
Cc1ccc(C(=O)CN2C(C(=O)c3ccccc3)=C(N(C)C)c3ccccc3S2(=O)=O)c(C)c1 | 55* | 4
O=C(c1ccccc1)c1ccc(N2CCN(C(=O)c3ccccc3F)CC2)c(F)c1 | -4 | 4
O=C1CCC(=O)N1c1ccc(S(=O)(=O)N2CCCCC2)cc1 | 2 | -39
SMILES | mHTT CaM bind | Pf apPOL inh
CNc1cc(Nc2ccc(C)cc2)c2c3c(onc13)-c1ccccc1C2=O | 95* | 2
O=C(Oc1ccc2c(c1)OC(=Cc1ccccc1)C2=O)c1ccco1 | 4 | -4
Cc1cc(NC(=O)C2CCCN(c3nnc4ccccn34)C2)ccc1F (centres undefined) | -5 | -2
COc1ccc(C2CC(c3ccc(Br)cc3)=NN2C(=O)CCN2CCOCC2)cc1 (centres undefined) | 66* | -8
Cc1ccc(C)c(C(=O)N2CCc3nc(-c4ccc(F)cc4)ncc3C2)c1 | 14 | 0
CN(C)C(NC(=O)c1ccc(F)cc1)C(Cl)(Cl)Cl (centres undefined) | 8 | -1
CC(C)(C)N=C1Nc2ccccc2NC12CCCN(C(=O)NCc1cccc(F)c1)C2 (centres undefined) | 99* | -4
CC(C)(C)C(=O)C=C1Nc2ccccc2SC1(O)CC(=O)C(C)(C)C (centres undefined) | 51* | .
COc1ccc(OC)c(C2C3=C(CC(C)(C)CC3=O)NC3=C2C(=O)c2ccccc23)c1 (centres undefined) | 41 | -5
N#CC1=C(N)Oc2cc(O)ccc2C1c1cccc(Cl)c1Cl (centres undefined) | 49 | 1
CC(=O)N1CCc2[nH]c3ccc(C(=O)N4CCN(Cc5ccccc5)CC4)cc3c2C1 | 38 | 0
COc1ccc(-c2nnc(NC(=O)c3ccccc3I)s2)cc1 | -1 | -6
CCCC(=O)N1c2ccccc2NC2=C(C(=O)CCC2)C1c1ccc(Cl)c(Cl)c1 (centres undefined) | 44 | -2
CCCCOc1ccc(C(=O)NCCNc2ccc(C)nn2)cc1 | -15 | 1
O=C(CSc1cccc2cccnc12)Nc1nc2ccccc2s1 | 14 | 1
COC(=O)C1CCN(S(=O)(=O)CCCOc2cccc3c2OC(C)(C)C3)CC1 | -7 | -7
COc1ccc(C2Nc3c(OC)ccc(Cl)c3C3C=CCC32)cc1[N+](=O)[O-] (centres undefined) | 62* | 0
Cc1cccc2[nH]c(-c3ccc(NC(=O)c4ccc(N)cc4)cc3)nc12 | 21 | -2
CCCN1CCn2cc(C(=O)N3CCN(c4ccc(Cl)cc4)CC3)nc2C1 | 17 | -5
Cn1cc(CN2CCC(C(=O)NCCCN3CCCCC3)CC2)c2cc(Cl)ccc21 | 17 | -1
CCc1[nH]nc2c1C(c1ccccc1[N+](=O)[O-])C(C#N)=C(N)O2 (centres undefined) | 11 | 9
COc1ccc(NCc2ccc(OC)c(OC)c2)cc1 | 11 | 10
CC(C)(C)n1nc2c(c1NC(=O)CCc1ccccc1)CSC2 | 3 | 0
Cc1ccc(-c2cc(O)cc3sc(=O)oc23)cc1Cl | 53* | -5
N#Cc1ccc(/C=C2\SC(=Nc3ccccc3)NC2=O)cc1 | 2 | -2
SMILES | mHTT CaM bind | Pf apPOL inh
O=[N+]([O-])C(=C1SCCS1)C(=C(Cl)Cl)N1CCCCC1 | 70* | 3
O=C(c1ccc(-c2ccccc2)cc1)N1CCN(C(=O)c2cccnc2)CC1 | 9 | -8
Cc1nn(C)c(C(=O)ON=C(N)c2ccc([N+](=O)[O-])o2)c1[N+](=O)[O-] | . | 4
N#Cc1c(-c2ccco2)cc(-c2ccco2)[nH]c1=O | . | 93*
CCNC(=O)C1CCCN1C(=O)c1ccc(C)cc1 (centres undefined) | 2 | 1
Fc1ccc2c(c1)C1C=CCC1C(c1ccc(Cl)cc1)N2 (centres undefined) | 75* | 0
Cc1ccc(NC(=O)Cn2[nH]c3c(cnc4ccc(F)cc43)c2=O)cc1C | -5 | 7
COc1cc(/C=C2/C(=O)N(c3ccc(C(=O)O)cc3)N=C2C)c([N+](=O)[O-])cc1OC | 6 | 100*
c1cnc(-c2noc(COC3CCNCC3)n2)cn1 | -10 | 1
Cc1ccc2nc3c(C(=O)N4CCN(Cc5ccccc5)CC4)cccn3c(=O)c2c1 | 84* | -3
COc1ccc(C=C2Oc3cc(OC(=O)C4CC4)ccc3C2=O)cc1OC | 0 | -11
Cc1cc(Cl)cc2sc(N(CCCn3ccnc3)C(=O)c3cccs3)nc12 | 82* | -7
C(=Cc1ccccc1)CN1CCN(c2c3c(nc4ncnn24)CCCC3)CC1 | 73* | -5
COc1ccc(-c2nc3s/c(=C\c4ccccc4[N+](=O)[O-])c(=O)n3n2)cc1 | -1 | -6
COc1cc2c(cc1OC)C(COc1ccccc1OC)N(C(=O)c1ccco1)CC2 (centres undefined) | 30 | -4
COc1ccc(Cl)cc1C(=O)N1CCN(C2=NN=C(c3cccs3)CS2)CC1 | 68* | 5
COc1cccc(NC(=O)c2ccc(Br)o2)c1 | -5 | -11
Oc1ccc(/C=N/n2cnnc2)c(O)c1 | i | .
C[C@@]12CCC=C[C@H]1[C@H](c1ccc3ccccc3c1Br)N(Cc1ccccc1)C2=O | 94* | 3
CC(C)CC(=O)Nc1cccc(NC(=O)c2cccs2)c1 | -2 | 0
COc1cc2c(cc1NC(=O)c1ccc(I)cc1)oc1ccccc12 | 31 | -2
CCOc1ccc(S(=O)(=O)NC(=O)c2ccccc2)cc1 | -14 | 0
CCCNC(=O)c1cccc(C2CCCN(C(=O)Nc3ccc(OCC)cc3)C2)c1 (centres undefined) | -2 | 3
O=C(O)/C=C/c1cccc(N=Cc2ccc(N3CCOCC3)cc2)c1 | -6 | 2
